Measured values as given in PubChem BioAssay (NCI).
About 83,000 compounds went through this panel and 20% of them were active in at least one assay; those are over-represented in the sample as a whole.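 Negative percent growth values reflect cell death: -40 means 40% of the cells present at the start died, and -100 means all died.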 Values without a mark were called inactive. Activity calls are given as the source filed them. How the source made its calls: active means growth percent below 10; inactive means the rest.

Legend:
Experiment in all cases: NCI-60 one-dose screen, 48 h (100 = growth as untreated, 0 = no growth, -100 = all killed)
Settings in all cases: 10 µM unless noted
HCT-15 colon = system: HCT-15 colon
HT29 colon = system: HT29 colon
SNB-75 CNS = system: SNB-75 CNS
SNB-19 CNS = system: SNB-19 CNS
U251 CNS = system: U251 CNS
PC-3 prostate = system: PC-3 prostate
SK-MEL-5 melanoma = system: SK-MEL-5 melanoma
UACC-62 melanoma = system: UACC-62 melanoma
LOX IMVI melanoma = system: LOX IMVI melanoma
SK-MEL-28 melanoma = system: SK-MEL-28 melanoma
SK-MEL-2 melanoma = system: SK-MEL-2 melanoma
EKVX NSCLC = system: EKVX NSCLC
SN12C renal = system: SN12C renal
UO-31 renal = system: UO-31 renal
TK-10 renal = system: TK-10 renal
ACHN renal = system: ACHN renal
CAKI-1 renal = system: CAKI-1 renal
A498 renal = system: A498 renal
CCRF-CEM leukemia = system: CCRF-CEM leukemia
MOLT-4 leukemia = system: MOLT-4 leukemia

SMILES	growth (HCT-15 colon)	growth (HT29 colon)	growth (SNB-75 CNS)	growth (SNB-19 CNS)	growth (U251 CNS)	growth (PC-3 prostate)	growth (SK-MEL-5 melanoma)	growth (UACC-62 melanoma)	growth (LOX IMVI melanoma)	growth (SK-MEL-28 melanoma)	growth (SK-MEL-2 melanoma)	growth (EKVX NSCLC) [%]	growth (SN12C renal)	growth (UO-31 renal)	growth (TK-10 renal) [%]	growth (ACHN renal)	growth (CAKI-1 renal)	growth (A498 renal) [%]	growth (CCRF-CEM leukemia)	growth (MOLT-4 leukemia)
CCOC(=O)/C=C1\S/C(=N\Nc2cc(=O)[nH]c3ccc(OC)cc23)N(c2ccccc2)C1=O	93.3%	108%	91.1%	95%	92.9%	99.3%	103%	100%	97.3%	108%	106%	106	96.8%	82.4%	117	96.8%	88.5%	112	65.1%	95.4%
COc1cc(OC)cc(C(=O)Nc2cnc(Nc3ccc(N4CCOCC4)nc3)nc2Oc2ccc(C(F)(F)F)cc2)c1	75.4%	46.8%	-14.5% (active)	44.1%	65.6%	71.4%	93%	76.3%	69.7%	98.9%	94.6%	90.2	43.6%	58.1%	81.9	66.4%	59.7%	77.7	86%	80.7%
COC(=O)[C@H](C)NC(=O)[C@@H]1CCCN1C(=O)CNC(=O)[C@H](C)N	97.4%	104%	78.3%	98.6%	103%	102%	101%	88.8%	96.3%	118%	113%	89.6	105%	91.2%	95.5	108%	88.4%	93.2	115%	102%
Nc1nc(Nc2ccc([N+](=O)[O-])cc2O)nc(C(Cl)(Cl)Cl)n1	53.3%	106%	62.6%	80.2%	73.3%	91.6%	72.7%	41.1%	44.8%	60%	79%	106	80.6%	71.7%	92.4	79.7%	46.3%	36.5	19.3%	25.8%
Cc1nc2ccccc2c(/C=C/c2ccc(Br)cc2)c1C(=O)/C=C/c1ccccc1	-27.3% (active)	-15.1% (active)	51.3%	-11.6% (active)	-81.9% (active)	19.7%	6.82% (active)	-5.46% (active)	-89.6% (active)	3.46% (active)	-4.28% (active)	26.1	10.8%	-74.2% (active)	21.2	6.36% (active)	4.36% (active)	18	6.02% (active)	7.65% (active)
Cc1ccccc1NC(=O)Cn1cc(CN2CCN(c3ccnc4cc(Cl)ccc34)CC2)nn1	98.5%	105%	85.8%	93.3%	100%	81.4%	91.2%	84.3%	97.7%	100%	110%	97.1	94.7%	71.1%	102	95%	80.3%	84.8	-33.5% (active)	45.3%
COc1cccc(C(=O)Nc2cccc(NC(=O)c3ccccn3)c2)c1	90.7%	93.1%	90.3%	108%	109%	98.3%	97.3%	96.3%	95.2%	97.5%	108%	94.1	98.8%	79.5%	96.6	100%	99.1%	93	103%	88.6%
O=C1C(Nc2ccc(Br)cc2)=C(I)C(=O)c2ncccc21	6.76% (active)	54.7%	26.4%	68.3%	32%	39.3%	-17.7% (active)	9.48% (active)	-3% (active)	63.7%	79.2%	77.6	1.34% (active)	-38.4% (active)	70.7	-20.1% (active)	18.6%	96	8.63% (active)	-2.02% (active)
CC/C(=C(/c1ccc(Cl)cc1)c1ccc(OCCN2CCCCCC2)cc1)c1ccccc1	35.3%	17%	107%	83%	62.4%	63.3%	79.6%	87%	68.5%	95.7%	98.7%	85	77%	61.8%	102	103%	85.1%	80.2	44.3%	68.8%
CCOC(=O)c1ccc2c(c1)[n+](=O)c(C(C)=O)c(C(F)(F)F)n2[O-]	-36% (active)	-0.876% (active)	25.6%	17.4%	6.13% (active)	-45.7% (active)	-94.3% (active)	2.99% (active)	-59.7% (active)	27.9%	12.1%	29.1	4.58% (active)	27.4%	40.9	5.29% (active)	40%	12.5	-18.1% (active)	-56.4% (active)
CN1CCN(Cc2ccc(NC(=O)c3cc(C#Cc4cnc(N)c5ncccc45)n(C)n3)cc2C(F)(F)F)CC1	58.4%	91.4%	142%	103%	38.5%	98.9%	93.6%	100%	91.5%	100%	101%	105	76.8%	64%	147	47.2%	105%	83.2	4.79% (active)	80.9%
O=C(O)/C=C\C(=O)Nc1ccc2c(c1)Cc1cc(F)ccc1-2	100%	96.3%	86%	103%	106%	97.3%	101%	103%	96.4%	105%	98%	90.3	100%	81%	114	94.2%	81.3%	109	110%	109%
COc1ccc(Nc2nccc(Nc3ccc4[nH]ncc4c3)n2)cc1	6.21% (active)	12.1%	65.8%	59.7%	35.5%	13.5%	1.85% (active)	38.6%	19%	65.8%	29.8%	50.9	43.4%	15.9%	19.3	29.2%	38.3%	36.5	-1.69% (active)	1.45% (active)
CCCCCC(C)(O)C(C(=O)O)c1ccccc1 (stereo not given)	106%	101%	94.5%	97.1%	99.2%	93.2%	101%	103%	102%	98.4%	108%	104	97.8%	94.5%	104	96.1%	100%	90.3	105%	112%
COC(=O)c1nc(-c2ccc(C)cc2)oc1N1CCOCC1	84.8%	86.8%	84.6%	94.9%	100%	110%	103%	88%	107%	104%	106%	92.8	93.1%	83.7%	81.6	102%	90.3%	77.4	85%	80.8%
C=C(C)Cn1c(SCC(=O)c2cccs2)nc2sc3c(c2c1=O)CCCC3	22.7%	38.9%	62.6%	45.1%	36.3%	48.6%	36.4%	44.8%	4.51% (active)	55.3%	92.3%	77.1	64.5%	58.6%	87.5	44.3%	53.8%	72.1	40%	41.9%
